Results filed as inconclusive are left out. Where a call stands in place of a potency, no number is given. Activity calls are given as the source filed them. Calls come from the whole dose curve; as a rule, active = well fitted cell-killing curve with a large enough effect; inconclusive = small, poorly fitted or top-dose-only effect; inactive = flat fitted curve, though single readings scatter.
experiment: qHTS of pediatric cancer cell lines to identify multiple opportunities for drug repurposing: Primary screen for BT-37 cells (AID 1347094); details: BT-37 viability, CellTiter-Glo luminescence, 48 h; series mostly up to 57.3 µM
From the text: Drug repurposing or repositioning has been offered as a strategy for drug development in oncology programs. This approach has special potential for childhood cancers and other rare or orphan diseases, where the expected return on new drug development has been a disincentive to pharmaceuticals. […] In this project we exploit the poly-pharmacology of drugs to discover new indications via phenotypic screening of a panel of 19 well-characterized cell lines derived from solid tumors seen in children and adolescents. The goal is to identify approved drugs with previously unrecognized anticancer properties that has the potential to reveal new mechanisms and biological processes involved in carcinogenesis or drug resistance. We employed a titration-based paradigm (quantitative high-throughput screening or qHTS), where all compounds were tested at multiple concentrations for their effect on cell viability. Concentration-response curves (CRCs) were derived directly from the primary screen, and both potency and efficacy values were used to identify compounds with robust bioactivity profiles. We screened the NIH Chemical Genomics Center (NCGC) Pharmaceutical Collection (NPC) and Mechanism Interrogation Plate (MIPE) small molecule collections of approved and investigational compounds against these cell lines; and measured metabolically active cells after 48 hours of compound treatment as a proxy for cell viability. […] Assay Submitter: Nathalia J. Martinez, National Center for Advancing Translational Sciences, National Institutes of Health, Rockville, MD, USA; email: natalia.martinez@nih.gov Shen, M et al. Quantitative high-throughput phenotypic screening of pediatric cancer cell lines identifies multiple opportunities for drug repurposing. Oncotarget 2017 Dec 19;9(4):4758-4772. PMID 29435139.
The cells were obtained from University of North Carolina (UNC), Pediatric Preclinical Testing Program (PPT), and Coriell Institute (CI). qHTS cell viability assay: Cells were assayed in growth media at a density of 500-1,000 cells/well. Five microliters of cells were dispensed into 1,536-well, white, solid-bottom, TC-treated plates (Greiner Bio One) using a multidrop dispenser and incubated at 37 degrees C, 5% CO2, under a humidified atmosphere for 5 hours. Twenty-three nanoliters of compounds and controls (neutral control DMSO or positive control bortezomib at final concentration of 2.3 µM) were subsequently transferred by Kalypsys pintool. For primary screens, the MIPE collection was tested at 11-point dilutions (final concentrations range from 0.78 nM to 46 µM) and the NPC collection at 8-point dilutions (final concentrations range from 0.59 nM to 46 µM). Compounds tested in follow-up screens were assayed at 11-point dilutions. Cells were incubated for 48 hours, followed by addition of 3 µL of CellTiter-Glo (Promega). After a 15 min incubation at room temperature, samples were analyzed for luminescence intensity using a ViewLux High-throughput CCD imager equipped with clear filters.
Potency is the fitted concentration of half-maximal effect.

Structure (SMILES)	Potency	activity change, negative = cytotoxic
CC(C)(C(=O)O)c1ccc(C(O)CCCN2CCC(C(O)(c3ccccc3)c3ccccc3)CC2)cc1 (stereo not given)	inactive	–
C[C@H](NC(CCc1ccccc1)C(=O)O)C(=O)N1CCC[C@H]1C(=O)O (stereo not given in full)	inactive	–
CCn1cc(C(=O)O)c(=O)c2cnc(N3CCNCC3)nc21	inactive	–
CNC(=O)Oc1ccc2c(c1)[C@]1(C)CCN(C)[C@@H]1N2C	inactive	–
Cc1cc(O)cc2c1O[C@](C)(CCC[C@H](C)CCC[C@H](C)CCCC(C)C)CC2	inactive	–
CC1(C)CO[C@@H](CC(=O)O)CN1	inactive	–
O=C1O[C@H](CO)[C@@H](O)[C@H](O)[C@H]1O	inactive	–
NS(=O)(=O)c1cc2c(cc1Cl)NC(CSCc1ccccc1)=NS2(=O)=O	inactive	–
CCN(CC)CCSC(=O)C(c1ccccc1)c1ccccc1	inactive	–
Nc1ccc(S(=O)(=O)Nc2nccs2)cc1	inactive	–
O=C(Oc1ccccc1C(=O)O)c1ccccc1O	inactive	–
O=S(=O)(O)c1cc(I)c(O)c2ncccc12	inactive	–
C/C(=C(\CCOP(=O)(O)O)SC(=O)c1ccccc1)N(C=O)Cc1cnc(C)nc1N	–	17.3% [at 6.03 µM] (inactive)
O=C1O[C@H]([C@@H](O)CO)C(O)=C1O	inactive	–
C[C@@H]1C[C@H]2[C@@H]3C[C@H](F)C4=CC(=O)C=C[C@]4(C)[C@@]3(F)[C@@H](O)C[C@]2(C)[C@@]1(O)C(=O)CO	inactive	–
O=C(O)COc1nn(Cc2ccccc2)c2ccccc12	inactive	–
Cc1cccc(Nc2cc(Cl)nc(SCC(=O)O)n2)c1C	inactive	–
O=C1N=C(O)CN1/N=C/c1ccc(-c2ccc([N+](=O)[O-])cc2)o1	inactive	–
CO/N=C(\C(=O)N[C@@H]1C(=O)N2C(C(=O)O)=C(CSc3nc(=O)c(O)nn3C)CS[C@H]12)c1csc(N)n1	inactive	–
CCCCN1CCCC[C@H]1C(=O)Nc1c(C)cccc1C	inactive	–

Structure (SMILES)	Potency	activity change, negative = cytotoxic
CN(N=O)C(=O)N[C@@H]1[C@@H](O)[C@H](O)[C@@H](CO)O[C@@H]1O	inactive	–
CC(=O)CCC(=O)O	inactive	–
COc1ccc2[nH]c(S(=O)Cc3ncc(C)c(OC)c3C)nc2n1 (stereo not given)	inactive	–
CCN(CC)CCNC(=O)c1cc(Cl)c(N)cc1OC	inactive	–
CCCCOC(=O)c1ccc(O)cc1	inactive	–
Oc1ccc(C(O)CNCCCCCCNCC(O)c2ccc(O)c(O)c2)cc1O (stereo not given)	inactive	–
NCCNCCNCCN	inactive	–
C[C@@H]1CC[C@@]2(OC1)O[C@H]1C[C@H]3[C@@H]4CC[C@H]5C[C@@H](O)CC[C@]5(C)[C@H]4CC(=O)[C@]3(C)[C@H]1[C@@H]2C	–	3.33% [at 6.03 µM] (inactive)
CC[C@H]1CN2CCc3cc(OC)c(OC)cc3[C@@H]2C[C@@H]1C[C@H]1NCCc2cc(OC)c(OC)cc21	389 nM (active)	–
C[C@]12C[C@H](O)[C@H]3[C@@H](CCC4=CC(=O)CC[C@@]43C)[C@@H]1CC[C@@H]2C(=O)CO	inactive	–
O=C1OC(OC(=O)c2cccnc2Nc2cccc(C(F)(F)F)c2)c2ccccc21 (stereo not given)	inactive	–
NC(N)=NCCC[C@H](N)C(=O)O	–	4.21% [at 6.03 µM] (inactive)
CCCCC/C(C=O)=C\c1ccccc1	inactive	–
CC1=C(CC(=O)O)c2cc(F)ccc2/C1=C\c1ccc(S(C)(=O)=O)cc1	inactive	–
CN1[C@@H]2CC[C@H]1CC(OC(=O)C(O)c1ccccc1)C2 (stereo not given in full)	inactive	–
CC(=O)Oc1c(C)c(C)c2c(c1C)CC[C@@](C)(CCC[C@H](C)CCC[C@H](C)CCCC(C)C)O2	inactive	–
CC(CN1c2ccccc2Sc2ccccc21)N(C)C (stereo not given)	inactive	–
CCCCN(CCCC)CCCOC(=O)c1ccc(N)cc1	inactive	–
O=C1NS(=O)(=O)c2ccccc21	inactive	–
C=CCn1c(=O)n([C@@H]2O[C@H](CO)[C@@H](O)[C@H]2O)c2nc(N)[nH]c(=O)c21	inactive	–
